Holding throughout (design): scale not given: direction of the effect not stated beside the values
Assay [1] has as its target Protein translocase subunit SecA (Escherichia coli (strain K12)) (UniProt P10408). Kind of assay: Assay to Identify E. coli SecA ATPase Inhibitors. Type of assay: functional. The settings on record: 30 µM.
Assay [2] addresses T1, Ubiquitin-activating enzyme e1, putative (Leishmania donovani (strain BPK282A1)) (UniProt E9BSI1).
T1 sequence (whole entry): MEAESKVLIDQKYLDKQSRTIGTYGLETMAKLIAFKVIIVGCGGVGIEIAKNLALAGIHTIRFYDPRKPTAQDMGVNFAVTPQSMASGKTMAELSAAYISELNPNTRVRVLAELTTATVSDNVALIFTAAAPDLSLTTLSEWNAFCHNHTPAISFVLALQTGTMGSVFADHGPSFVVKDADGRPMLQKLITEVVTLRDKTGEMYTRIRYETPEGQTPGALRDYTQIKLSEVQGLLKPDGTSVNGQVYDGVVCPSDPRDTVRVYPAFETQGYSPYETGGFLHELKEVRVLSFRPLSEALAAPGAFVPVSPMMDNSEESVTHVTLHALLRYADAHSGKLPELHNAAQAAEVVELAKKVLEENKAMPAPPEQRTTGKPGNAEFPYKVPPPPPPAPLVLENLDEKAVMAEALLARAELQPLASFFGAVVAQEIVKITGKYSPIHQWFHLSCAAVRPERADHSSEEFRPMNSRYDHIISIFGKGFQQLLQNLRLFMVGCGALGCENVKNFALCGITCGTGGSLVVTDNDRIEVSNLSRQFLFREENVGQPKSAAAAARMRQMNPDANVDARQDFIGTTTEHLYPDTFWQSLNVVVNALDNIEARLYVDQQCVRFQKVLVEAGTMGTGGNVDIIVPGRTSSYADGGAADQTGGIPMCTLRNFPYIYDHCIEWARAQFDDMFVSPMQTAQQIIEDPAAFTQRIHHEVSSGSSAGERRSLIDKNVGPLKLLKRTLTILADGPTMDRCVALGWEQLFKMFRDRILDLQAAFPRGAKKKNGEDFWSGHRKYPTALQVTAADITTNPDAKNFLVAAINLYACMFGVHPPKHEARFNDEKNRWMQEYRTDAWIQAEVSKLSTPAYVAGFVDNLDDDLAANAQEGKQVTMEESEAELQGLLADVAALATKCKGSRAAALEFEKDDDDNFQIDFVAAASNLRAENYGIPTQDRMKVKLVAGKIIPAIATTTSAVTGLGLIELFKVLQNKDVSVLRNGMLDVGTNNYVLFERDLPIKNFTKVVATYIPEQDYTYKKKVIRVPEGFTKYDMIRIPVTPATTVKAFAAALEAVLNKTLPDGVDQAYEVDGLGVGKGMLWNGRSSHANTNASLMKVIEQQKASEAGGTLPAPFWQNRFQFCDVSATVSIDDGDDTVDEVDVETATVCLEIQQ
Kind of assay: Leishmania donovani Ubiquitin Activating Enzyme (LdE1). The class given is functional. The settings on record: 30 µM.

Assay [3] concerns the target AMP-activated protein kinase, AMPK (Homo sapiens) (UniProt P54646+O43741+P54619+Q9UGJ0+Q9Y478+Q13131+Q9UGI9). Kind of assay: AMP-dependent Kinase enzyme assay. An in vitro enzyme assay that detects ADP turnover that is directly proportional to AMPK activity. This uses naive AMPK that is activated during the assay with MK-8722. The class given is functional. The settings on record: 30 µM.

Assay [4] concerns the target Sialic acid-binding Ig-like lectin 9 (Homo sapiens) (UniProt Q9Y336). Kind of assay: Hs-Siglec9 ALPHAscreen SOP 20170721. The settings on record: 10 µM. In general terms: Bead proximity is the source of the signal in Alpha formats.
The subject of a further assay is Trypanosoma cruzi. Nature of the assay: Trypanosoma cruzi phosphomannomutase and mannose-1-phosphate guanylyltransferase assay. The settings on record: 10 µM. Type of assay: functional.
The target in assay [5] is T2, Arginase-2, mitochondrial (Homo sapiens) (UniProt P78540).
T2 sequence (whole entry): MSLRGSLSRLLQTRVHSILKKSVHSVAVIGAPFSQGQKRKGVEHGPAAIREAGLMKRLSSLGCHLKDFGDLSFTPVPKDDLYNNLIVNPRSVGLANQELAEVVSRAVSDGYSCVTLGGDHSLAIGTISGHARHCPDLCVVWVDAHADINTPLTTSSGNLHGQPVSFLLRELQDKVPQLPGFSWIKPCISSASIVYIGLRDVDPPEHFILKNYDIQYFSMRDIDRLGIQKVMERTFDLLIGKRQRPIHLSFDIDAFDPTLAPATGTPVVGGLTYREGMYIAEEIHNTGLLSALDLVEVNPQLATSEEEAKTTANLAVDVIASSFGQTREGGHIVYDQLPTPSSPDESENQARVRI
Kind of assay: in vitro enzyme assay to detect the production of urea directly proportional to the activity of Arginase II. Also: in the data most compounds retested in dose-response had high values. The settings on record: 33.3 µM. The class given is functional.

For assay [6], the target named is T3, Proteasome subunit beta (Trypanosoma cruzi) (UniProt O96673).
T3 sequence (whole entry): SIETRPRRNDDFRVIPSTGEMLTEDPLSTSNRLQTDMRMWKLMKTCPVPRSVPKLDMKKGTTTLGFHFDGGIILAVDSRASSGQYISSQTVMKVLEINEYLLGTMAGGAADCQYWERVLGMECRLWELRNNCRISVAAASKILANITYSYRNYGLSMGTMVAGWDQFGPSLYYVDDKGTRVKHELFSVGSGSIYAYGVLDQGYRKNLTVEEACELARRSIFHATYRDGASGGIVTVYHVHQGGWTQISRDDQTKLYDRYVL
Nature of the assay: Trypanosoma cruzi proteasome chymotrypsin-like activity (TcProtChymo) assay. Also: in the data most compounds retested in dose-response had high values. The settings on record: 9.37 µM. The class given is functional.

The species entered for the next assay is Homo sapiens. Nature of the assay: To identify inhibition of the IFN signalling (Jak-Stat) pathway via expression of an eGFP reporter gene under the control of an IFN-stimulated response element (ISRE) containing MxA promoter. The settings on record: 30 µM. Type of assay: functional. A general note: A reporter such as luciferase makes a cellular process visible.

Assay [7] addresses T4, Tyrosyl-tRNA synthetase, putative (Trypanosoma cruzi (strain CL Brener)) (UniProt Q4DSP6).
T4 sequence (whole entry): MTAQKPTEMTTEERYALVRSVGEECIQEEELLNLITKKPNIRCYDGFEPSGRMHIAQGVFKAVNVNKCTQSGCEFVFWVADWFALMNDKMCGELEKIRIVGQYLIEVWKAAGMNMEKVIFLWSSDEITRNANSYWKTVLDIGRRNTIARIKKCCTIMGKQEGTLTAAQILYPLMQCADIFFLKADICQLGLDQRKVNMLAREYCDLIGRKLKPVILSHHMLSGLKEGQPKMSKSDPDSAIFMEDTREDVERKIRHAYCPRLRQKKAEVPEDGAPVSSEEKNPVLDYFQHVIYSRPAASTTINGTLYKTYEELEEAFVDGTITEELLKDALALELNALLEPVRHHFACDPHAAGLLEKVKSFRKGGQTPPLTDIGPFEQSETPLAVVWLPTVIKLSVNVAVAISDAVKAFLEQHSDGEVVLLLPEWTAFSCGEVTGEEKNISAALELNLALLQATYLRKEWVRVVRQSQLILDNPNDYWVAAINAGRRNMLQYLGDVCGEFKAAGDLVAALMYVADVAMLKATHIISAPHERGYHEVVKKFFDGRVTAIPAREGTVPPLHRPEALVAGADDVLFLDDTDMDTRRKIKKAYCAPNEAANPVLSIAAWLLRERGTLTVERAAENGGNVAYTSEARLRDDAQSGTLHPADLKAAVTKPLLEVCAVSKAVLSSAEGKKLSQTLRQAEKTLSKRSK
Kind of assay: Trypanosoma cruzi tyrosyl tRNA synthetase (TcYRS) _High Tyrosine SOP. Also: in the data most compounds retested in dose-response had high values. The class given is functional. The settings on record: 30 µM.

Assay [8] concerns the target T4, Tyrosyl-tRNA synthetase, putative (Trypanosoma cruzi (strain CL Brener)). Nature of the assay: Trypanosoma cruzi tyrosyl tRNA synthetase (TcYRS) SOP. The class given is functional. The settings on record: 30 µM.
The target of assay [9] is Chromo domain-containing protein 1 (Saccharomyces cerevisiae (strain ATCC 204508 / S288c) (Baker's yeast)) (UniProt P32657). Kind of assay: ScCHD-1 Enzyme Inhibition Assay. Also: in the data most compounds retested in dose-response had high values. The class given is functional. The settings on record: 30 µM.
Chain of Chromo domain-containing protein 1 (Saccharomyces cerevisiae (strain ATCC 204508 / S288c) (Baker's yeast)) (P32657 whole entry, the tested form may be a part): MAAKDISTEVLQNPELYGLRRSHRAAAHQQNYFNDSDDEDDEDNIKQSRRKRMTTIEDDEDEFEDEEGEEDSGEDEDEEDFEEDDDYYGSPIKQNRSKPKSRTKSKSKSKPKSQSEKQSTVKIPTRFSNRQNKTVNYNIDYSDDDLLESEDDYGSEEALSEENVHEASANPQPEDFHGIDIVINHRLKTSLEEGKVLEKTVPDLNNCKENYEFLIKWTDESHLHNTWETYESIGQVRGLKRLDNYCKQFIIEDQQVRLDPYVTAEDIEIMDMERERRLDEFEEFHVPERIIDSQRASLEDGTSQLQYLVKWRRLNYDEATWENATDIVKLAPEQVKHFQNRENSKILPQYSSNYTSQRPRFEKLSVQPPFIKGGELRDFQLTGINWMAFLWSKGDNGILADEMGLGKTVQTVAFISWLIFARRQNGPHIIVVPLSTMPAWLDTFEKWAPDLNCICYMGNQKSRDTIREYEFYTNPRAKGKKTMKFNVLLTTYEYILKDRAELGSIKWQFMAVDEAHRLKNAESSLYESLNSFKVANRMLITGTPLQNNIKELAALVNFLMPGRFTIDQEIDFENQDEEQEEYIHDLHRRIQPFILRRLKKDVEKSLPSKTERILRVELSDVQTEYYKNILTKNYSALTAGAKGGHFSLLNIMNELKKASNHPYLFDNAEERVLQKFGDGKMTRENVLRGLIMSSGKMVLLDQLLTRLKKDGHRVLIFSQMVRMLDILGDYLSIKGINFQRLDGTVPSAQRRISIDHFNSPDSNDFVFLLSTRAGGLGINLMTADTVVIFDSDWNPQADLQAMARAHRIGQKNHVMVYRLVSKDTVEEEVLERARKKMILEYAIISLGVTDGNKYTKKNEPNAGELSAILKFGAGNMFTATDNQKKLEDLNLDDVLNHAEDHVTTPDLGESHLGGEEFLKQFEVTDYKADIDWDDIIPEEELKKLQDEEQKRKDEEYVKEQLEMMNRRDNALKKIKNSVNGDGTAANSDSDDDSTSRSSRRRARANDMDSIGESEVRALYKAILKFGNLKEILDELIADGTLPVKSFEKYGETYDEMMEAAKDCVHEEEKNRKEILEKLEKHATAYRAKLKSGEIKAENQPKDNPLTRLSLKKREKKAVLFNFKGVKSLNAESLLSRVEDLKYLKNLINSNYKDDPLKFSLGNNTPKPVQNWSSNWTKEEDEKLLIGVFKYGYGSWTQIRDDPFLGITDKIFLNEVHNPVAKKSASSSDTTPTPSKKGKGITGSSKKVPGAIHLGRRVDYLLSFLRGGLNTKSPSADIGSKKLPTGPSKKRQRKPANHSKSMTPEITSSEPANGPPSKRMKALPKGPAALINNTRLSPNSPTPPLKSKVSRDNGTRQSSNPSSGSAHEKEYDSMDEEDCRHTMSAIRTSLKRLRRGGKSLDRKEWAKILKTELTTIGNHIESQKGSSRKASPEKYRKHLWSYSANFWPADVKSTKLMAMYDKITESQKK

For some of these results: Measured potencies and affinities stand elsewhere.

Chain of Protein translocase subunit SecA (Escherichia coli (strain K12)) (P10408 whole entry): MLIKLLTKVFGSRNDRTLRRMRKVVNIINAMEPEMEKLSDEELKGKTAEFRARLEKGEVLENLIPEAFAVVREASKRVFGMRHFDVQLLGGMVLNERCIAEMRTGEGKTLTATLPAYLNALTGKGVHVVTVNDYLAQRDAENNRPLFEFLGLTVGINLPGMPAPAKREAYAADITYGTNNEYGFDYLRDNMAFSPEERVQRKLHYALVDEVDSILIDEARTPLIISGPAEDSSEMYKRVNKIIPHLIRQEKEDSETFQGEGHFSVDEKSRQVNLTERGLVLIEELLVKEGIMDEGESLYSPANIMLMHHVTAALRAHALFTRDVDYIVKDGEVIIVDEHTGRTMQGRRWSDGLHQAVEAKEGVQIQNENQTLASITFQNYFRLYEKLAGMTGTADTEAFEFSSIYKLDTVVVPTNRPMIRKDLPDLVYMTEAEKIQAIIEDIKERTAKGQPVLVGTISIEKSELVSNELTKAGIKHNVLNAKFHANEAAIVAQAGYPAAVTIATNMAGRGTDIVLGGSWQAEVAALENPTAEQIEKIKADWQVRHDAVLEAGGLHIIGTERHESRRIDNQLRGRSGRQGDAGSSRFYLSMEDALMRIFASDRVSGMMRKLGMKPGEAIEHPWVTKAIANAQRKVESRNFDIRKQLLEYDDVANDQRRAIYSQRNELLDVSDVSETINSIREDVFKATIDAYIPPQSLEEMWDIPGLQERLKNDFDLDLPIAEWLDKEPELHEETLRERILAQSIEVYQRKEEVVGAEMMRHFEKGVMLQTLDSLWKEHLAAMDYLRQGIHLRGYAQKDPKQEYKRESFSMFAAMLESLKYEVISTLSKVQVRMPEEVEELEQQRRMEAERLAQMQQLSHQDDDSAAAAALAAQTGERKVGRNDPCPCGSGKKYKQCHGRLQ
Chain of Sialic acid-binding Ig-like lectin 9 (Homo sapiens) (Q9Y336 whole entry): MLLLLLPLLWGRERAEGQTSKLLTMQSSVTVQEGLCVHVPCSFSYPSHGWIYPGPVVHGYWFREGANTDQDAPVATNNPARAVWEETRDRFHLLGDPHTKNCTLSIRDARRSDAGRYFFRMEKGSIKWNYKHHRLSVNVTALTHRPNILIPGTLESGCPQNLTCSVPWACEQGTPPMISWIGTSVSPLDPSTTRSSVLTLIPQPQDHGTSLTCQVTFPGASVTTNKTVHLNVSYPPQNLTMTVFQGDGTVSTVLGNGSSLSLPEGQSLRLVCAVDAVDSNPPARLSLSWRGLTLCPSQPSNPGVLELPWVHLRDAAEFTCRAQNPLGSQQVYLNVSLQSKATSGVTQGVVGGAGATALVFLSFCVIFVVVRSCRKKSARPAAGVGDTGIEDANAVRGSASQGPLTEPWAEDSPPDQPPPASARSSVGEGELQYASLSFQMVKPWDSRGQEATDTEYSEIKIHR

`Cc1ncc2c(n1)CCCC2NC(=O)c1ccncc1` (stereo unspecified): the Percent Effect was -8.52% in assay [1]; 2.6% in assay [2]; -3.85% in [3]; 1.2% in assay [4]; -1.87% in the assay with Trypanosoma cruzi; -1.38% in [5]. Moreover, the Percent Effect in assay [6] is 3.16%; in the assay listed under Homo sapiens it was 0.503%; in assay [7], 1.07%; in assay [8] it was -3.7%; in assay [9], -0.226%.

`Cc1cc(C)c(CNC(=O)N2CCCC2C(N)=O)c(=O)[nH]1` (stereo unspecified): the Percent Effect was -3.77% in [1]; 6.33% in assay [2]; 7.27% in [3]; 3.83% in [4]; -1.95% with Trypanosoma cruzi; 1.5% in assay [5]. Also, the Percent Effect in [6] was 23.5%; in the assay filed under Homo sapiens, 11.6%; in assay [7], 5.21%; in assay [8], 12.7%; in assay [9], -14.7%.

Consider `CNc1nc(CNC(=O)Nc2cccc(F)c2C)cs1`, for which the Percent Effect in assay [1] was -0.623%; in [2], -2.63%; in assay [3] it was -1.93%; in assay [4] it was 5.4%; in the assay with Trypanosoma cruzi, -1.32%; in [5] it was 1.15%. In addition, the Percent Effect in assay [6] is 5.18%; in the assay filed under Homo sapiens it was 8.24%; in assay [7] it was 1.47%; in assay [8], -2.44%; in assay [9] it was 5.82%.

For `CN(C)S(=O)(=O)c1ccc(CN2CCCC2c2ccccc2)o1` (stereo unspecified), the Percent Effect is -4.81% in [1]; -7.89% in assay [2]; 2.57% in assay [3]; -3.79% in assay [4]; 9.06% in the assay with Trypanosoma cruzi; 2.88% in assay [5]. Besides, the Percent Effect was 5.33% in assay [6]; 15.1% in the assay filed under Homo sapiens; 6.4% in assay [7]; 23.5% in assay [8]; -6.96% in assay [9].

With `Cc1nc(CN2CCCC(N(C)CCc3ccncc3)C2)no1` (stereo unspecified), the Percent Effect in assay [1] was 0.743%; in [2], 18.9%; in [3] it was -12.8%; in assay [4], -5.86%; with Trypanosoma cruzi it was -2.51%; in assay [5], 6.84%. For the same compound, the Percent Effect in [6] was found to be 10.4%; in the assay listed under Homo sapiens, 24.3%; in [7], 0%; in assay [8], 13.4%; in assay [9] it was 0.929%.

Take `CCc1nc(CC(=O)N2CCOCC2c2ncon2)cs1` (stereo unspecified): the Percent Effect in assay [1] is -0.574%; in assay [2], -2.7%; in assay [3], -3.99%; in assay [4], -2.13%; in the assay on Trypanosoma cruzi it was -3.99%; in assay [5], 1.29%. Besides, the Percent Effect in [6] was 5.75%; in the assay filed under Homo sapiens, -8.37%; in assay [7], 0%; in assay [8] it was -1.22%; in assay [9] it was 2.33%.

Regarding `O=C(c1cccc2c1OCO2)N1CCCC(n2cccn2)C1` (stereo unspecified), the Percent Effect was -4.91% in assay [1]; 2.7% in [2]; -10.6% in [3]; 1.58% in assay [4]; -5.94% in the assay on Trypanosoma cruzi; -1.2% in assay [5]. The Percent Effect was 8.29% in assay [6]; 10.5% in the assay filed under Homo sapiens; 0.493% in [7]; 3.7% in [8]; -1.47% in assay [9].

Turning to `CNS(=O)(=O)c1ccc(CNC(=O)NCC2CCCO2)cc1` (stereo unspecified), the Percent Effect in assay [1] was -5%; in assay [2], 13%; in assay [3], 16.9%; in assay [4], -9.06%; in the assay on Trypanosoma cruzi, 1.67%; in assay [5] it was -2.74%. Further, the Percent Effect in [6] was 12.8%; in the assay filed under Homo sapiens it was 14.9%; in assay [7] it was 0.952%; in [8] it was 18.8%; in [9] it was -17.3%.

As for `CN(C)C(=O)N1CCN(Cc2cnn(C)c2)CC2(CNC(=O)C2)C1` (stereo unspecified), the Percent Effect in assay [1] was -2.48%; in [2] it was 0%; in [3] it was 2.36%; in assay [4], 11.3%; with Trypanosoma cruzi, -3.03%; in assay [5], -2.87%. Further, the Percent Effect was 17% in [6]; 3.58% in the assay listed under Homo sapiens; 4.32% in [7]; 2.56% in assay [8]; 3.46% in assay [9].

On to `CC(C)Oc1ccc(CSc2nnc(CN3CCCC3=O)o2)cc1`, for which the Percent Effect in assay [1] was -7.37%; in [2], -5.33%; in [3], -6.5%; in [4], 10%; with Trypanosoma cruzi, 8.28%; in [5], 1.04%. The Percent Effect is 9.24% in assay [6]; 13.4% in the assay listed under Homo sapiens; 1.64% in assay [7]; 6.17% in [8]; -3.99% in assay [9].

`Cc1nc(N2CCN(C(=O)c3ccsc3)CC2)c2cnn(C)c2n1`: the Percent Effect was -3.6% in assay [1]; 2.7% in [2]; -6.08% in assay [3]; 16.1% in assay [4]; 1.6% with Trypanosoma cruzi; -6.01% in assay [5]. Further, the Percent Effect is 5.04% in assay [6]; 5.31% in the assay filed under Homo sapiens; 4.43% in assay [7]; 13.6% in [8]; -7.11% in assay [9].

Values taken from ChEMBL document CHEMBL3988442, “University of Dundee, Small-Polar-MMV Screening Library” (2021).
